Records with an inconclusive call do not appear. Calls of active or inactive are those of the source. The call rests on the fitted dose curve; in most records, active means well fitted cell-killing curve with a large enough effect; inconclusive means small, poorly fitted or top-dose-only effect, or effect the other way; inactive means no such curve, though single readings can be large or run the other way.

The values that follow come from PubChem BioAssay (NCATS).

Test [1] is described as follows: Quantitative High-Throughput drug screen in 47 multiple myeloma cell lines against the NCATS MIPE library collection: U266_ATCC cell viability assay (AID 1919864). Further: nearly all actives have a fitted effect of over 35% in size. In a few lines: (§1)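 Myeloma cells (500/well) treated with MIPE 4.0 compounds for 48 h at 37 °C, 5% CO2. Viability read as ATP via CellTiter-Glo luminescence after 5 min at RT; DMSO-only wells = 100%, media-only = 0% viability.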

A short description of test [2]: Quantitative High-Throughput drug screen in 47 multiple myeloma cell lines against the NCATS MIPE library collection: XG6_PLB cell viability assay (AID 1919865). Further: nearly all actives have a fitted effect of over 40% in size. An outline of the steps: as §1
Test [3] in a line: Quantitative High-Throughput drug screen in 47 multiple myeloma cell lines against the NCATS MIPE library collection: XG1_PLB cell viability assay (AID 1919866). Further: nearly all actives have a fitted effect of over 35% in size. An outline of the steps: as §1
Test [4] in a line: Quantitative High-Throughput drug screen in 47 multiple myeloma cell lines against the NCATS MIPE library collection: VP6_DJ cell viability assay (AID 1919867). Further: nearly all actives have a fitted effect of over 40% in size. In a few lines: as §1
The nature of test [5]: Quantitative High-Throughput drug screen in 47 multiple myeloma cell lines against the NCATS MIPE library collection: UTMC2_PLB cell viability assay (AID 1919868). Further: nearly all actives have a fitted effect of over 55% in size. As to conditions: CellTiter-Glo ATP luminescence, 48 h; viability (% of DMSO control): at 45.8 µM (top of the series). In a few lines: as §1
In general terms: Cellular ATP, detected with luciferase, serves as a proxy for viable cell number.

Test [6] can be described thus: Quantitative High-Throughput drug screen in 47 multiple myeloma cell lines against the NCATS MIPE library collection: PE2_PLB cell viability assay (AID 1919869). Further: nearly all actives have a fitted effect of over 35% in size. In a few lines: as §1
Test [7] in a line: Quantitative High-Throughput drug screen in 47 multiple myeloma cell lines against the NCATS MIPE library collection: PCM6_Riken cell viability assay (AID 1919870). Further: nearly all actives have a fitted effect of over 30% in size. An outline of the steps:
as §1

The nature of test [8]: Quantitative High-Throughput drug screen in 47 multiple myeloma cell lines against the NCATS MIPE library collection: RPMI8226_ATCC cell viability assay (AID 1919871). Further: nearly all actives have a fitted effect of over 30% in size. An outline of the steps:
as §1

Test [9] can be described thus: Quantitative High-Throughput drug screen in 47 multiple myeloma cell lines against the NCATS MIPE library collection: OPM2_DSMZ cell viability assay (AID 1919872). Further: nearly all actives have a fitted effect of over 30% in size. In a few lines: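 Myeloma cell lines, 500 cells per well, exposed to MIPE 4.0 library compounds for 48 h at 37C, 5% CO2. Viability from ATP by CellTiter-Glo luminescence; normalised to DMSO (100%) and media-only (0%) wells.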

Test [10] is described as follows: Quantitative High-Throughput drug screen in 47 multiple myeloma cell lines against the NCATS MIPE library collection: KMS11_JCRBsus cell viability assay (AID 1919873). Further: nearly all actives have a fitted effect of over 50% in size. An outline of the steps:
as §1
Potency means the concentration at half of the fitted maximal effect.

With `Cc1cnn(C)c1C(=O)Nc1cc(Nc2ccc3c(C=Cc4ccccn4)n[nH]c3c2)ccc1F`, the Potency was 20900 nM (active) in test [1]; 5900 nM (active) in test [2]; 4690 nM (active) in test [3]; 10500 nM (active) in test [4]; 10500 nM (active) in test [5]; 2640 nM (active) in [6]. In addition, the Potency in [7] is 4690 nM (active); in test [8] it was 26400 nM (active); in test [9], 18700 nM (active); in [10] it was 11800 nM (active).
As for `C=C1C[C@@]2(O)O[C@@]3(C[C@H]2C(C)C)[C@H](C)CC[C@H]13`, the Potency entry in test [1], in [2], in test [3], in test [4], in [5] and in [6] was “inactive” in each case. In addition, the Potency result in [7], in test [8], in [9] and in test [10] was “inactive” throughout.
On to `CS(=O)(=O)N1CCc2c(-c3cnc(N)nc3)nc(N3CCOCC3)nc21`, for which the Potency in test [1] is 296 nM (active); in test [2], 743 nM (active); in [3] it was 372 nM (active); in test [4], 418 nM (active); in [5], 1 nM (active); in [6], 296 nM (active). Also, the Potency in [7] was 5260 nM (active); in test [9], 1050 nM (active).
Take `CCNC(=O)c1cc2c(-c3cc(OCCN4CCCC4)c(Cl)cc3Cl)nc(N)nc2s1`: the Potency in test [1] was 1050 nM (active); in test [2] it was 1660 nM (active); in [3] it was 833 nM (active); in [4], 743 nM (active); in [5], 1480 nM (active); in test [6], 1660 nM (active). For the same compound, the Potency in test [7] is 743 nM (active); in test [8], 1180 nM (active); in test [9] it was 2960 nM (active); in [10], 590 nM (active).
Consider `Cc1noc(-c2ccc(CSCCC(=O)O)cc2)c1NC(=O)OC(C)c1ccccc1Cl` (configuration not stated), for which the Potency result in [1], in test [2], in [3], in [4], in test [5] and in [6] was “inactive” throughout. For the same compound, the Potency entry in test [7], in test [8], in test [9] and in test [10] was “inactive” throughout.
`Cn1cc(CNCC2CCN(c3ncc(C(=O)NO)cn3)CC2)c2ccccc21`: the Potency in test [1] is 37.2 nM (active); in [2], 83.3 nM (active); in test [3] it was 52.6 nM (active); in test [4], 13.2 nM (active); in [5] it was 18.7 nM (active); in [6] it was 118 nM (active). For the same compound, the Potency was 37.2 nM (active) in test [7], 66.2 nM (active) in test [8], 41.8 nM (active) in test [9] and 26.4 nM (active) in [10].
`NC(=O)Nc1sc(-c2ccc(F)cc2)cc1C(N)=O`: the Potency is 13200 nM (active) in test [1]; 10.5 nM (active) in test [2]; 46.9 nM (active) in test [3]; 1320 nM (active) in [4]; 743 nM (active) in test [5]; 372 nM (active) in test [6]. Moreover, the Potency in test [7] was 833 nM (active); in [8], 5900 nM (active); in test [9], 18700 nM (active); in [10], 4690 nM (active).
On to `CCC(C(=O)O)C1CCC(C)C(C(C)C(O)C(C)C(=O)C(CC)C2OC3(C=CC(O)[C@@]4(CC[C@](C)(C5CC[C@@](O)(CC)C(C)O5)O4)O3)C(C)CC2C)O1` (some centres not stated), for which the Potency in [1] was 5260 nM (active); in [2], 3320 nM (active); in [3] it was 5900 nM (active); in test [4] it was 2090 nM (active); in test [5], 1320 nM (active); in test [6], 2640 nM (active). The Potency in [7] is 4690 nM (active); in test [8], 2350 nM (active); in [9], 1870 nM (active); in test [10], 3720 nM (active).
Regarding `CN1CCCN(C(=O)c2cccc(-c3ccc(C=C4C(=O)Nc5ccc(Cl)cc54)o3)c2)CC1`, the Potency in test [1] was 18700 nM (active); in test [2], 7430 nM (active); in test [3], 11800 nM (active); in test [4] it was 18700 nM (active); in test [5] it was 935 nM (active); in [6], 23500 nM (active). Moreover, the Potency in test [7] is 9350 nM (active); in test [8], 23500 nM (active); in [9] it was 23500 nM (active); in test [10] it was 9350 nM (active).
In the case of `CC(=O)[C@]1(O)Cc2c(O)c3c(c(O)c2[C@@H](O[C@H]2C[C@H](N)[C@@H](O)[C@H](C)O2)C1)C(=O)c1ccccc1C3=O`, the Potency in test [1] is 264 nM (active); in [2], 235 nM (active); in [3] it was 166 nM (active); in test [4], 418 nM (active); in test [5] it was 37.2 nM (active); in test [6], 132 nM (active). Further, the Potency in test [7] was 187 nM (active); in test [8], 418 nM (active); in [9], 662 nM (active); in [10], 264 nM (active).
Take `CN[C@@H]1C[C@H]2O[C@@](C)([C@H]1OC)n1c3ccccc3c3c4c(c5c6ccccc6n2c5c31)C(=O)N[C@H]4O`: the Potency in test [1] is 1050 nM (active); in test [2] it was 83.3 nM (active); in test [3], 148 nM (active); in [4] it was 46.9 nM (active); in [5], 148 nM (active); in test [6], 118 nM (active). Further, the Potency in test [7] was 148 nM (active); in [8], 2090 nM (active); in [9] it was 1050 nM (active); in [10], 264 nM (active).
In the case of `CCOC(=O)N1CCN([N+]([O-])=NOc2ccc([N+](=O)[O-])cc2[N+](=O)[O-])CC1`, the Potency was 2640 nM (active) in [1]; 2640 nM (active) in test [2]; 418 nM (active) in [3]; 2350 nM (active) in [4]; 526 nM (active) in [5]; 1480 nM (active) in test [6]. For the same compound, the figures for the Potency in test [7], in test [8] and in [10] were 743 nM (active), 13200 nM (active) and 332 nM (active), respectively.
In the case of `C=CC(=O)Nc1cccc(Nc2nc(NC3CCC(N(C)C)CC3)nc3c2ncn3C(C)C)c1` (configuration not stated), the Potency was 296 nM (active) in test [1]; 16.6 nM (active) in test [2]; 105 nM (active) in test [3]; 235 nM (active) in test [4]; 132 nM (active) in test [5]; 209 nM (active) in test [6]. In addition, the Potency in test [7] was 209 nM (active); in test [8], 1050 nM (active); in test [9], 1870 nM (active); in [10], 372 nM (active).
